Assay results taken from PubChem BioAssay (Tox21).
Where “and” joins values, the source holds several entries; their conditions need not be identical. Equal entries are not always repeated. Results filed as inconclusive are left out. Some structures have more than one record in an assay (separate samples or runs), and their calls can disagree. Calls of active or inactive are those of the source. Calls come from the whole dose curve; as a rule, active = well fitted cell-killing curve with a large enough effect in the repeat runs; inconclusive = weak or mixed curves, or effect the other way; inactive = no such curve, though single readings can be large or run the other way.

experiment: qHTS assay for identifying genotoxic compounds that show differential cytotoxicity against isogenic chicken DT40 cell lines with known DNA damage response pathways - wild type cell line (AID 743012); details: DT40 wild type chicken cells viability, CellTiter-Glo, 40 h; series mostly up to 68.4 µM; activity change, negative = cytotoxicity: at the top concentration; note: nearly all actives have a fitted effect of over 60% in size
Description: U.S. Tox21 Program National Center for Advancing Translational Sciences [NCATS] NIH Chemical Genomics Center [NCGC] U.S. Environmental Protection Agency [EPA] National Institutes of Environmental Health Sciences [NIEHS] National Toxicology Program [NTP] U.S. Food and Drug Administration [FDA] Tox21 Assay Overview: DNA repair pathways play a critical role in cellular homeostasis by repairing DNA damage induced by endogenous processes and xenobiotics. Isogenic chicken DT40 cell lines deficient in different DNA repair pathways can be used to identify genotoxic compounds and aid in characterizing the nature of the DNA damage induced. Two DNA repair-deficient cell lines with disrupted genes, Rad54/Ku70 or Rev3, were used to screen the Tox21 10K compound library. Possible genotoxicity was based on the presence of a significant increase in cytotoxicity in one or more of the DNA repair-deficient cell lines compared to that observed in the parental DNA repair-proficient cell line. CellTiter Glo viability assay (Promega, Madison, WI) was used to measure cell viability in these cells after compound treatment. This assay includes the data from the wild type cell line.
Tox21 Assay Protocol Summary: 300 DT40 wild type cells in 5 uL/well were dispensed into white, solid-bottom 1536-well plates using a Multidrop Combi (ThermoFisher Scientific, Waltham, MA) dispenser. After the assay plates were incubated at 37 C/5% CO2 for approximately 0.5 hour, 23 nL of compounds dissolved in DMSO, positive controls or DMSO only was transferred into the assay plate by a pintool work station (Kalypsys, San Diego, CA). The assay plates were incubated at 37 C/5% CO2 for 40 hours. After 5 uL per well of CellTiter-Glo reagent was added into each well of the assay plates, the plates were incubated for 30 min at room temperature and the luminescence intensity of the plates was measured using a ViewLux (PerkinElmer, Shelton, CT) plate reader.
% is set by controls: 0 for no effect and ±100 for the full control effect; potency is the fitted concentration of half-maximal effect.

| SMILES | Potency | activity change, negative = cytotoxicity |
| --- | --- | --- |
| CN(C)C | inactive |  |
| COc1ccc(-c2coc3cc(O)cc(O)c3c2=O)cc1 | 54.5 µM (active) |  |
| C[C@]12CC[C@@H]3c4ccc(O)cc4CC[C@H]3[C@@H]1CC[C@H]2O | 44 µM (active) and 48.6 µM (active) |  |
| C=C[Si](OCCOC)(OCCOC)OCCOC | 43.3 µM (active) |  |
| Nc1ccc2c(O)cc(S(=O)(=O)O)cc2c1 |  | -3.37% (inactive) |
| O=C(O)c1cc(=O)[nH]c(=O)[nH]1 | inactive |  |
| O=[Se](O)O | 433 nM (active) and 5.23 µM (active) |  |
| Cc1ccc(N)c([N+](=O)[O-])c1 |  | 1.31% (inactive) |
| C[C@]12C=CC(=O)C=C1CC[C@H]1[C@@H]3C[C@@H](O)[C@](O)(C(=O)CO)[C@@]3(C)C[C@H](O)[C@@]12F | 68.6 µM (active) |  |
| [Na+] | inactive |  |
| CC/C=C\C/C=C\C/C=C\CCCCCCCC(=O)O |  | 4.77% (inactive) |
| C=C[C@H]1CN2CC[C@H]1C[C@H]2[C@H](O)c1ccnc2ccc(OC)cc12 | 13.3 µM (active) and 8.41 µM (active) and 54.5 µM (active) |  |
| CCCCCCCCCCCCCO |  | 4.92% [at 95 µM] (inactive) |
| [O-]/[N+](=N\O)c1ccccc1 |  | -16.2% (inactive) |
| CCCCCCCC/C=C\CCCCCCCC(=O)O | inactive |  |
| CCOC(=O)C(C)Oc1ccc(Oc2cnc3cc(Cl)ccc3n2)cc1 (stereo not given) | 40.5 µM (active) |  |
| CC[C@]12CCCN3CCc4c(n(c5ccccc45)[C@@](O)(C(=O)OC)C1)[C@@H]32 | inactive |  |
| CC(=O)Oc1ccc(C(c2ccc(OC(C)=O)cc2)c2ccccn2)cc1 | 23.7 µM (active) and inactive |  |
| c1ccc2c(c1)ccc1cc3c(ccc4ccccc43)cc12 | inactive |  |
| CCC(=O)O[C@H]1[C@H](O[C@@H]2[C@@H](C)[C@H](O[C@H]3C[C@@](C)(OC)[C@@H](O)[C@H](C)O3)[C@@H](C)C(=O)O[C@H](CC)[C@@](C)(O)[C@H](O)[C@@H](C)C(=O)[C@H](C)C[C@@]2(C)O)O[C@H](C)C[C@@H]1N(C)C | 40.5 µM (active) |  |

| SMILES | Potency | activity change, negative = cytotoxicity |
| --- | --- | --- |
| CC(=O)[C@@]1(O)CC[C@H]2[C@@H]3C[C@H](C)C4=CC(=O)C=C[C@]4(C)[C@@]3(F)[C@@H](O)C[C@@]21C |  | -19.5% [at 31.4 µM] (inactive) |
| Cc1ccc(S(=O)(=O)NCl)cc1 | inactive |  |
| C=CC(C)(O)CCC=C(C)C (stereo not given) | inactive |  |
| CC(C)=CCO | inactive |  |
| O=C1OC2(c3ccccc31)c1cc(I)c(O)c(I)c1Oc1c2cc(I)c(O)c1I | inactive and 9.33 µM (active) |  |
| COC(=O)c1ccc(C)cc1 | inactive |  |
| O=C(CCCN1CCC(O)(c2ccc(Cl)cc2)CC1)c1ccc(F)cc1 | 5.96 µM (active) and 7.7 µM (active) |  |
| CN1CCOCC1 | inactive |  |
| Nc1cc([N+](=O)[O-])ccc1C(=O)O | inactive |  |
| Cc1ccc(C(C)(C)C)cc1 | inactive |  |
| COC(=O)CC(=O)OC | inactive |  |
| NCCS(=O)(=O)O |  | 4.04% (inactive) |
| O=S1(=O)CCCO1 | inactive |  |
| FC(F)(F)C(Cl)Br (stereo not given) | inactive |  |
| COc1ccc2nc(N)sc2c1 |  | 0.802% (inactive) |
| CC(C)[N+](C)(CCOC(=O)C1c2ccccc2Oc2ccccc21)C(C)C |  | 0.415% (inactive) |
| CC1(C)C(C=C(Cl)Cl)C1C(=O)OCc1cccc(Oc2ccccc2)c1 (stereo not given) | inactive |  |
| Oc1c(Cl)ccc(Cl)c1Cl |  | -1.4% (inactive) |
| CC1=CC(C)(C)Nc2ccccc21 | inactive and 66.8 µM (active) |  |
| O=C(O)CCCCCCCCCCCC(=O)O | inactive |  |
